Compounds with a hit are over-represented: about 10% of the library has one in this group of screens.
Mm-Cpn inhibitor: M. maripaludis TRiC chaperonin inhibition. purified Mm-Cpn ATPase, ADP Transcreener TR-FRET. Potency, µM (doses to about 76.9 µM), inactives show at the top dose activity, negative = inhibition, actives largely listed as inhibitors. actives 0.031% (n = 330,000). AID 504842; further: potency means the concentration at half of the fitted maximal effect; nearly all actives have a fitted effect of over 80% in size
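Inhibition of chaperonin ATP hydrolysis is measured as reduced ADP production, detected by competitive TR-FRET in which signal falls with ADP. Final enzyme 25 nM and ATP 10 uM, reacted 30 min at 37°C.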
Sfp PPTase inh: Sfp phosphopantetheinyl transferase inhibition. Q9F4F7. actives 3.5% (n = 310,000). Biochemical Sfp PPTase activity, qHTS. Potency, µM, for inactives: largest response in the series, negative = inhibition, usual class: inhibitors;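 further: the enzyme is Sfp with the accession as filed and its product quenches rhodamine fluorescence; potency means the concentration at half of the fitted maximal effect; 0% = enzyme reaction without inhibitor and -100% = no enzyme wells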
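After 15 min at room temperature with compound, 15 nM Sfp received 5 uM rhodamine-CoA plus 12.5 uM BHQ-2-ybbR (50 mM Hepes pH 7.6, 10 mM MgCl2). Rate came from the fluorescence difference over 30 min, ex 525/em 598 nm.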
PLK1 PBD block: blocks phosphopeptide binding to human PLK1 polo-box domain | Potency, µM, inactives show max response, negative = inhibition, hits mostly inhibitors | actives 2.8% (n = 360,000) | AID 720504 | Plk1 PBD binding of FITC phosphopeptide, fluorescence polarization | P53350; further: potency means the concentration at half of the fitted maximal effect; series mostly up to about 57 µM; nearly all actives have a fitted effect of over 65% in size
CCT chaperon mod: cytosolic chaperonin activity modulation. purified chaperonin ATPase assay, HTRF ADP detection, 30 min. activity change, % (no concentration beside the values), hits read low. actives 0.3% (n = 360,000); in the data active means activity change below about -30%
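ATPase activity: ADP formed was measured by HTRF Transcreener (665/615 nm ratio) after 30 min at 37 deg C with 10 uM ATP. Compounds screened at one 76 uM concentration against 40 or 20 nM TRiC in Tris pH 7.4/KCl/MgCl2/DTT buffer.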
VDR inh: inhibitors of human vitamin D receptor. VDR-SRC2-3 peptide fluorescence polarization, 2 h. AID 504847. actives 0.93% (n = 400,000). P11473. Potency, µM, without a hit: max response, negative = inhibition, hits mostly inhibitors; further: potency means the concentration at half of the fitted maximal effect
Target sequence (P11473 whole entry, looked up): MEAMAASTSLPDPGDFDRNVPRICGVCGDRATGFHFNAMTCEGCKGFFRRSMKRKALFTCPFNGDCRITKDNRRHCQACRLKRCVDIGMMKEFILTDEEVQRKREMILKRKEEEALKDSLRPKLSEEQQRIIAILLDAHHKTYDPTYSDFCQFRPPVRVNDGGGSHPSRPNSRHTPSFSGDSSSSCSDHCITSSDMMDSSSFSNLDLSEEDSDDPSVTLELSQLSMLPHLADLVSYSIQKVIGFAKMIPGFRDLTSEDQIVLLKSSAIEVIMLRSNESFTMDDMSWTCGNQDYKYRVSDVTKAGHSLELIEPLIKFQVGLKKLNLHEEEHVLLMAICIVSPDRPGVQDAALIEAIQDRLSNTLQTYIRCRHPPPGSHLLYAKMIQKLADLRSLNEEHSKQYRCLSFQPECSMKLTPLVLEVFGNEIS
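Compounds are added to VDR with labelled SRC2-3 coactivator peptide and held 2 h at room temperature. Inhibition of the VDR–peptide interaction is then read as a change in fluorescence polarization.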
G9a block: G9a (human) methyltransferase inhibition; AID 504332; Q96KQ7; Potency, µM (titrated, usually from 102 µM), inactives show at the highest dose activity, negative = inhibition, most hits filed as inhibitors; actives 8.8% (n = 350,000); G9a H3K9 monomethylation, AlphaScreen, 2 h; further: potency means the concentration at half of the fitted maximal effect; nearly all actives have a fitted effect of over 75% in size
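AlphaScreen read-out: biotin-H3K9 peptide (500 nM) methylation by 20 nM enzyme with 20 uM SAM, 2 h at room temperature after 15 min compound preincubation; anti-monomethyl H3K9 antibody plus donor/acceptor beads, 10 min dark.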
The depositor's hits bear a star; ? = inconclusive; / = not tested or not shown; [ ] = dose if it differs, or a comment. Unless noted, the call rests on the fitted dose curve; in most records, active means well fitted curve in the direction sought with a large enough effect; inconclusive means small, poorly fitted or top-dose-only effect, or another doubt; inactive means no such curve, though single readings can be large; an effect the other way counts as inactive or inconclusive. Unless noted, on the % scale 0 is the no-effect control and ±100 the full control effect.

SMILES	Mm-Cpn inhibitor	Sfp PPTase inh	PLK1 PBD block	CCT chaperon mod	VDR inh	G9a block
O=C(C1CCN(S(=O)(=O)c2cnc[nH]2)CC1)N(CCc1ccccc1)Cc1ccccc1	-0.5%	1.0%	-7.4%	-2.1	-9.7%	-31.8%
COc1ccc(NC2CCCN(C(=O)c3ccccc3C(F)(F)F)C2)cc1 (configuration not stated)	0.8%	10.0%	0.4%	-1.0	9.2%	39.8µM*
CCN(CC)CCNC(=S)Nc1ccc2nc(N3CCOCC3)cc(C)c2c1	-0.5%	-5.3%	?	-0.5	-25.7%	?
COc1ccccc1/C=C/c1onc(C)c1S(=O)(=O)N1CCC(C(=O)N2CCC(C)CC2)CC1	/	/	/	/	14.4%	3.8%[59 µM]
CC(C)c1nc2sc3c(=O)[nH]c(=S)[nH]c3c2c2c1CCCC2	-12.4%	8.9%	23.8µM*	-0.1	70.8µM*	/
Cn1c(=O)c2[nH]c(-c3ccccc3)nc2n(C)c1=O	-0.2%	9.1%	/	/	4.2%	7.5%[59 µM]
CCOC(=O)c1cc(-c2ccccc2)nn1CCC#N	1.6%	6.7%	-5.7%	-2.9	13.2%	10.4%
CCCCn1c(N)c(N(CCOC)C(=O)c2cc(-c3ccco3)nc3ccccc23)c(=O)[nH]c1=O	-1.8%	/	-26.5%	-0.6	-10.4%	39.8µM*
CC1=NNC(=O)C1CCC(=O)N/N=C/c1ccco1 (configuration not stated)	-1.0%	15.3%	-12.9%	0.6	-9.2%	21.1%
Oc1c(CN2CCOCC2)ccc2ccccc12	0.7%	6.3%	23.8µM*	-1.2	?	2.24µM*
CCOC(=O)C=Nc1c(N)n(C)c(=O)n(C)c1=O	2.6%	-31.4%	-13.3%	-0.2	-6.0%	-25.0%[59 µM]
CCc1ccc(NC(=O)CCn2cccc2)cc1	1.0%	-3.6%	-6.4%	-1.7	4.0%	50.1µM*
Cc1cccc(C)c1Nc1nnc(SCc2cc([N+](=O)[O-])cc3c2OCOC3)s1	0.1%	2.0%	-13.9%	-0.4	-2.1%	50.1µM*
Cc1cc(SCc2cccc([N+](=O)[O-])c2)nc(=O)[nH]1	0.5%	5.4%	-17.5%	-1.1	-3.2%	9.2%[0.501 µM]
CNCCCCOc1ccccc1-c1ccccc1	1.9%	?	-5.2%	-3.9	-15.2%	?
COc1ccccc1CNC(=O)CCC1N=C2c3ccccc3N=C(SCc3ccc(Cl)cc3)N2C1=O (configuration not stated)	/	/	/	/	7.3%	-17.0%[59 µM]
COc1ccc(/C=C/C(=O)c2ccc(O)cc2)cc1CN1CCOCC1	2.6%	1.6%	-17.2%	-2.8	?	13.8%[59 µM]
CN(C(=O)COc1ccccc1)c1nnc(-c2cccnc2)s1	-0.6%	15.0%	-2.0%	-0.7	6.3%	-24.9%[12.7 µM]
Clc1ccccc1OCc1nnc2n1CCCCC2	1.2%	11.5%	-5.1%	-0.5	9.5%	1.1%
CC(Sc1nc(NCc2ccccc2)nc(N2CCOCC2)n1)C(=O)Nc1ccccc1 (configuration not stated)	0.4%	24.9%	29.9µM*	0.4	-20.6%	13.3%[59 µM]
NS(=O)(=O)c1ccc(CNS(=O)(=O)c2ccc(Cl)nc2)cc1	?	10.3%	-22.0%	-0.9	-2.0%	56.2µM*
CCCCCOc1ccc2oc(=O)c3c(c2c1)CCCN3C(=O)CN1CCCC(C(=O)OCC)C1 (configuration not stated)	-2.4%	?	-0.3%	-0.3	-7.3%	-25.9%
CCOC(=O)C1=NNC(C(=O)OCC)C1c1ccccc1 (configuration not stated)	/	/	-7.8%	-4.7	-7.8%	/
Cc1cc(NC(=O)CN(C)S(=O)(=O)c2ccc3c(c2)CCCC(=O)N3)ccc1Br	/	/	/	/	-5.9%	-7.6%[59 µM]
O=C(C[n+]1ccc(-c2cc(C(=O)Nc3cccc(C(F)(F)F)c3)c3ccccc3n2)cc1)c1cccc([N+](=O)[O-])c1	-2.4%	50.1µM*	?	-2.2	-0.1%	50.1µM*
SMILES	Mm-Cpn inhibitor	Sfp PPTase inh	PLK1 PBD block	CCT chaperon mod	VDR inh	G9a block
COc1ccc(NC(=O)c2cc(S(=O)(=O)NCCC3=CCCCC3)ccc2F)cc1	/	/	/	/	8.0%	-1.4%[59 µM]
NC(=O)c1oc2ccc(Cl)cc2c1N	0.3%	5.0%	-5.3%	10.3	11.7%	?
Cc1cc2c(NC(=O)Nc3ccc(F)cc3)cccc2nn1	1.8%	35.5µM*	-3.6%	-0.8	25.4%	50.1µM*
CCC(=O)N1CCc2cc(S(=O)(=O)NCCC(=O)NCc3ccc(C)cc3)ccc21	/	/	/	/	6.1%	8.1%[59 µM]
O=C(O)c1ccccc1-c1nc2ccccc2[nH]1	-0.4%	-4.2%	-16.5%	-3.8	-17.7%	44.7µM*
Cc1ccc(C(=O)C(C(=O)/C=C/c2ccccc2)=C2SCCCS2)cc1	-2.6%	-11.4%	3.36µM*	1.8	-15.2%	7.08µM*
COc1ccc(-c2cccc(NS(=O)(=O)c3ccc(C)s3)c2)nn1	/	/	/	/	10.0%	4.7%[59 µM]
COc1ccc(C(=O)CC(=O)c2ccccc2O)cc1	-12.4%	12.4%	-13.0%	-2.0	6.1%	-4.7%[0.501 µM]
O=C1C(=Cc2ccco2)CCCC1=Cc1ccco1	/	/	-17.7%	-1.8	-3.3%	/
CC(C)N(Cc1cnn(C)c1)C(=O)c1ccc(OC2CCN(Cc3ccccn3)CC2)cc1	0.4%	-13.4%	1.4%	-0.8	-6.4%	44.7µM*
O=C(O)CN(CC(=O)O)Cc1cc2c(-c3ccccc3C(=O)O)c3cc(CN(CC(=O)O)CC(=O)O)c(=O)cc-3oc2cc1O	/	56.2µM*	/	/	?	?
CC[C@H](C)[C@H](NC(=O)[C@H](Cc1cnc[nH]1)NC(=O)[C@@H](NC(=O)[C@H](CCCNC(=N)N)NC(=O)[C@H](CCCCN)NC(=O)[C@H](CCCNC(=N)N)NC(=O)[C@H](CCCCN)NC(=O)[C@@H](N)CC(N)=O)[C@@H](C)CC)C(=O)NCC(=O)N1CCC[C@H]1C(=O)NCC(=O)N[C@@H](CCCNC(=N)N)C(=O)N[C@@H](C)C(=O)N[C@@H](Cc1ccccc1)C(=O)N[C@@H](Cc1ccc(O)cc1)C(=O)N[C@H](C(=O)N[C@H](C(=O)N[C@@H](CCCCN)C(=O)N[C@@H](CC(N)=O)C(=O)N[C@H](C(=O)N[C@H](C(=O)NCC(=O)N[C@H](C(=O)N[C@H](C(=O)N[C@@H](CS)C(=O)O)[C@@H](C)CC)[C@@H](C)O)[C@@H](C)CC)[C@@H](C)CC)[C@@H](C)O)[C@@H](C)O	/	-13.9%	/	/	14.0%	/
CCN(CCN(C)C)C(=O)c1ccc2c(c1NCCO)C(=O)c1ccccc1C2=O	-14.6%	?	1.8%	2.5	-7.5%	15.8µM*
Cc1ccc(-c2nc3ccccc3c(=O)n2O)cc1	0.1%	-13.5%	4.0%	0.6	-3.5%	31.6µM*

Screening results from PubChem BioAssay.
